# Test results reported in publication PMC11062922 (Nature Chemical Biology, 2023).
# Like-named read-outs stand apart in the source and are kept apart here.
# How the values were obtained:
# Conditions in all cases: read-out: apparent Kd, n = 1
# PAK4 = tested on: PAK4
# PHKG2 = tested on: PHKG2
# PKN1 = tested on: PKN1
# [1] = compound concentrations:100 nM and 1000 nM (sheet 'Lestaurtinib' of Supplementary Table 1),run:Lestaurtinib_02766_R2,Plate:MR027
# [2] = compound concentrations:100 nM and 1000 nM (sheet 'Lestaurtinib' of Supplementary Table 1),run:Lestaurtinib_02768_R1,Plate:MR028
# [3] = compound concentrations:100 nM and 1000 nM (sheet 'Lestaurtinib' of Supplementary Table 1),run:Lestaurtinib_02795_R1,Plate:MR022
# [4] = compound concentrations:100 nM and 1000 nM (sheet 'Lestaurtinib' of Supplementary Table 1),run:Lestaurtinib_02795_R3,Plate:MR022
# [5] = compound concentrations:100 nM and 1000 nM (sheet 'Lestaurtinib' of Supplementary Table 1),run:Lestaurtinib_02896_R3,Plate:MR030
# [6] = compound concentrations:100 nM and 1000 nM (sheet 'Lestaurtinib' of Supplementary Table 1),run:Lestaurtinib_03172_R1,Plate:MR031
# [7] = compound concentrations:100 nM and 1000 nM (sheet 'Lestaurtinib' of Supplementary Table 1),run:Lestaurtinib_03172_R3,Plate:MR031
# [8] = compound concentrations:100 nM and 1000 nM (sheet 'Lestaurtinib' of Supplementary Table 1),run:Lestaurtinib_03252_R1,Plate:MR032
# [9] = compound concentrations:100 nM and 1000 nM (sheet 'Lestaurtinib' of Supplementary Table 1),run:Lestaurtinib_03252_R2,Plate:MR032
# [10] = compound concentrations:100 nM and 1000 nM (sheet 'Lestaurtinib' of Supplementary Table 1),run:Lestaurtinib_03260_R1,Plate:MR033
# [11] = compound concentrations:100 nM and 1000 nM (sheet 'Lestaurtinib' of Supplementary Table 1),run:Lestaurtinib_03260_R2,Plate:MR033
# [12] = compound concentrations:100 nM and 1000 nM (sheet 'Lestaurtinib' of Supplementary Table 1),run:Lestaurtinib_02339_R1,Plate:MR001
# [13] = compound concentrations:100 nM and 1000 nM (sheet 'Lestaurtinib' of Supplementary Table 1),run:Lestaurtinib_02339_R2,Plate:MR001
# [14] = compound concentrations:100 nM and 1000 nM (sheet 'Lestaurtinib' of Supplementary Table 1),run:Lestaurtinib_02364_R1,Plate:MR002
substance,measurement,setting,value
Lestaurtinib,potency estimated from few doses,PAK4; [1],23.7 nM
same,potency estimated from few doses,PAK4; [2],35.4 nM
same,potency estimated from few doses,"PAK4; compound concentrations:100 nM and 1000 nM (sheet 'Lestaurtinib' of Supplementary Table 1),run:Lestaurtinib_02768_R2,Plate:MR028",29.5 nM
same,potency estimated from few doses,"PAK4; compound concentrations:100 nM and 1000 nM (sheet 'Lestaurtinib' of Supplementary Table 1),run:Lestaurtinib_02768_R3,Plate:MR028",32.7 nM
same,potency estimated from few doses,PAK4; [3],35.1 nM
same,potency estimated from few doses,"PAK4; compound concentrations:100 nM and 1000 nM (sheet 'Lestaurtinib' of Supplementary Table 1),run:Lestaurtinib_02795_R2,Plate:MR022",29.7 nM
same,potency estimated from few doses,PAK4; [4],113 nM
same,potency estimated from few doses,"PAK4; compound concentrations:100 nM and 1000 nM (sheet 'Lestaurtinib' of Supplementary Table 1),run:Lestaurtinib_02802_R3,Plate:MR029",24.8 nM
same,potency estimated from few doses,"PAK4; compound concentrations:100 nM and 1000 nM (sheet 'Lestaurtinib' of Supplementary Table 1),run:Lestaurtinib_02896_R1,Plate:MR030",35.9 nM
same,potency estimated from few doses,"PAK4; compound concentrations:100 nM and 1000 nM (sheet 'Lestaurtinib' of Supplementary Table 1),run:Lestaurtinib_02896_R2,Plate:MR030",30.1 nM
same,potency estimated from few doses,PAK4; [5],36.2 nM
same,potency estimated from few doses,PAK4; [6],32.7 nM
same,potency estimated from few doses,"PAK4; compound concentrations:100 nM and 1000 nM (sheet 'Lestaurtinib' of Supplementary Table 1),run:Lestaurtinib_03172_R2,Plate:MR031",29.6 nM
same,potency estimated from few doses,PAK4; [7],26.1 nM
same,potency estimated from few doses,PAK4; [8],43.4 nM
same,potency estimated from few doses,PAK4; [9],25.3 nM
same,potency estimated from few doses,PAK4; [10],48.6 nM
same,potency estimated from few doses,PAK4; [11],48 nM
same,potency estimated from few doses,PHKG2; [12],838 nM
same,potency estimated from few doses,PHKG2; [13],142 nM
same,potency estimated from few doses,"PHKG2; compound concentrations:100 nM and 1000 nM (sheet 'Lestaurtinib' of Supplementary Table 1),run:Lestaurtinib_02339_R3,Plate:MR001",275 nM
same,potency estimated from few doses,PHKG2; [14],462 nM
same,potency estimated from few doses,"PHKG2; compound concentrations:100 nM and 1000 nM (sheet 'Lestaurtinib' of Supplementary Table 1),run:Lestaurtinib_02364_R2,Plate:MR002",360 nM
same,potency estimated from few doses,"PHKG2; compound concentrations:100 nM and 1000 nM (sheet 'Lestaurtinib' of Supplementary Table 1),run:Lestaurtinib_02364_R3,Plate:MR002",574 nM
same,potency estimated from few doses,"PHKG2; compound concentrations:100 nM and 1000 nM (sheet 'Lestaurtinib' of Supplementary Table 1),run:Lestaurtinib_02367_R1,Plate:MR003",323 nM
same,potency estimated from few doses,"PHKG2; compound concentrations:100 nM and 1000 nM (sheet 'Lestaurtinib' of Supplementary Table 1),run:Lestaurtinib_02367_R3,Plate:MR003",356 nM
same,potency estimated from few doses,"PHKG2; compound concentrations:100 nM and 1000 nM (sheet 'Lestaurtinib' of Supplementary Table 1),run:Lestaurtinib_02381_R1,Plate:MR004",137 nM
same,potency estimated from few doses,"PHKG2; compound concentrations:100 nM and 1000 nM (sheet 'Lestaurtinib' of Supplementary Table 1),run:Lestaurtinib_02381_R2,Plate:MR004",197 nM
same,potency estimated from few doses,"PHKG2; compound concentrations:100 nM and 1000 nM (sheet 'Lestaurtinib' of Supplementary Table 1),run:Lestaurtinib_02381_R3,Plate:MR004",144 nM
same,potency estimated from few doses,"PHKG2; compound concentrations:100 nM and 1000 nM (sheet 'Lestaurtinib' of Supplementary Table 1),run:Lestaurtinib_02422_R1,Plate:MR006",213 nM
same,potency estimated from few doses,"PHKG2; compound concentrations:100 nM and 1000 nM (sheet 'Lestaurtinib' of Supplementary Table 1),run:Lestaurtinib_02422_R2,Plate:MR006",55.3 nM
same,potency estimated from few doses,"PHKG2; compound concentrations:100 nM and 1000 nM (sheet 'Lestaurtinib' of Supplementary Table 1),run:Lestaurtinib_02437_R1,Plate:MR007",135 nM
same,potency estimated from few doses,"PHKG2; compound concentrations:100 nM and 1000 nM (sheet 'Lestaurtinib' of Supplementary Table 1),run:Lestaurtinib_02443_R1,Plate:MR009",170 nM
same,potency estimated from few doses,"PHKG2; compound concentrations:100 nM and 1000 nM (sheet 'Lestaurtinib' of Supplementary Table 1),run:Lestaurtinib_02443_R2,Plate:MR009",193 nM
same,potency estimated from few doses,"PHKG2; compound concentrations:100 nM and 1000 nM (sheet 'Lestaurtinib' of Supplementary Table 1),run:Lestaurtinib_02443_R3,Plate:MR009",99.2 nM
same,potency estimated from few doses,"PHKG2; compound concentrations:100 nM and 1000 nM (sheet 'Lestaurtinib' of Supplementary Table 1),run:Lestaurtinib_02473_R1,Plate:MR010",310 nM
same,potency estimated from few doses,"PHKG2; compound concentrations:100 nM and 1000 nM (sheet 'Lestaurtinib' of Supplementary Table 1),run:Lestaurtinib_02473_R2,Plate:MR010",228 nM
same,potency estimated from few doses,"PHKG2; compound concentrations:100 nM and 1000 nM (sheet 'Lestaurtinib' of Supplementary Table 1),run:Lestaurtinib_02473_R3,Plate:MR010",159 nM
same,potency estimated from few doses,"PHKG2; compound concentrations:100 nM and 1000 nM (sheet 'Lestaurtinib' of Supplementary Table 1),run:Lestaurtinib_02482_R1,Plate:MR011",197 nM
same,potency estimated from few doses,"PHKG2; compound concentrations:100 nM and 1000 nM (sheet 'Lestaurtinib' of Supplementary Table 1),run:Lestaurtinib_02482_R2,Plate:MR011",501 nM
same,potency estimated from few doses,"PHKG2; compound concentrations:100 nM and 1000 nM (sheet 'Lestaurtinib' of Supplementary Table 1),run:Lestaurtinib_02482_R3,Plate:MR011",248 nM
same,potency estimated from few doses,"PHKG2; compound concentrations:100 nM and 1000 nM (sheet 'Lestaurtinib' of Supplementary Table 1),run:Lestaurtinib_02496_R1,Plate:MR013",115 nM
same,potency estimated from few doses,"PHKG2; compound concentrations:100 nM and 1000 nM (sheet 'Lestaurtinib' of Supplementary Table 1),run:Lestaurtinib_02496_R2,Plate:MR013",362 nM
same,potency estimated from few doses,"PHKG2; compound concentrations:100 nM and 1000 nM (sheet 'Lestaurtinib' of Supplementary Table 1),run:Lestaurtinib_02496_R3,Plate:MR013",182 nM
same,potency estimated from few doses,"PHKG2; compound concentrations:100 nM and 1000 nM (sheet 'Lestaurtinib' of Supplementary Table 1),run:Lestaurtinib_02566_R1,Plate:MR014",309 nM
same,potency estimated from few doses,"PHKG2; compound concentrations:100 nM and 1000 nM (sheet 'Lestaurtinib' of Supplementary Table 1),run:Lestaurtinib_02566_R2,Plate:MR014",151 nM
same,potency estimated from few doses,"PHKG2; compound concentrations:100 nM and 1000 nM (sheet 'Lestaurtinib' of Supplementary Table 1),run:Lestaurtinib_02566_R3,Plate:MR014",182 nM
same,potency estimated from few doses,"PHKG2; compound concentrations:100 nM and 1000 nM (sheet 'Lestaurtinib' of Supplementary Table 1),run:Lestaurtinib_02572_R1,Plate:MR015",92 nM
same,potency estimated from few doses,"PHKG2; compound concentrations:100 nM and 1000 nM (sheet 'Lestaurtinib' of Supplementary Table 1),run:Lestaurtinib_02572_R2,Plate:MR015",444 nM
same,potency estimated from few doses,"PHKG2; compound concentrations:100 nM and 1000 nM (sheet 'Lestaurtinib' of Supplementary Table 1),run:Lestaurtinib_02584_R1,Plate:MR017",215 nM
same,potency estimated from few doses,"PHKG2; compound concentrations:100 nM and 1000 nM (sheet 'Lestaurtinib' of Supplementary Table 1),run:Lestaurtinib_02584_R2,Plate:MR017",239 nM
same,potency estimated from few doses,"PHKG2; compound concentrations:100 nM and 1000 nM (sheet 'Lestaurtinib' of Supplementary Table 1),run:Lestaurtinib_02606_R1,Plate:MR019",197 nM
same,potency estimated from few doses,"PHKG2; compound concentrations:100 nM and 1000 nM (sheet 'Lestaurtinib' of Supplementary Table 1),run:Lestaurtinib_02606_R2,Plate:MR019",175 nM
same,potency estimated from few doses,"PHKG2; compound concentrations:100 nM and 1000 nM (sheet 'Lestaurtinib' of Supplementary Table 1),run:Lestaurtinib_02606_R3,Plate:MR019",636 nM
same,potency estimated from few doses,"PHKG2; compound concentrations:100 nM and 1000 nM (sheet 'Lestaurtinib' of Supplementary Table 1),run:Lestaurtinib_02624_R1,Plate:MR020",390 nM
same,potency estimated from few doses,"PHKG2; compound concentrations:100 nM and 1000 nM (sheet 'Lestaurtinib' of Supplementary Table 1),run:Lestaurtinib_02624_R3,Plate:MR020",244 nM
same,potency estimated from few doses,"PHKG2; compound concentrations:100 nM and 1000 nM (sheet 'Lestaurtinib' of Supplementary Table 1),run:Lestaurtinib_02724_R1,Plate:MR021",270 nM
same,potency estimated from few doses,"PHKG2; compound concentrations:100 nM and 1000 nM (sheet 'Lestaurtinib' of Supplementary Table 1),run:Lestaurtinib_02724_R2,Plate:MR021",239 nM
same,potency estimated from few doses,"PHKG2; compound concentrations:100 nM and 1000 nM (sheet 'Lestaurtinib' of Supplementary Table 1),run:Lestaurtinib_02724_R3,Plate:MR021",180 nM
same,potency estimated from few doses,"PHKG2; compound concentrations:100 nM and 1000 nM (sheet 'Lestaurtinib' of Supplementary Table 1),run:Lestaurtinib_02741_R1,Plate:MR023",372 nM
same,potency estimated from few doses,"PHKG2; compound concentrations:100 nM and 1000 nM (sheet 'Lestaurtinib' of Supplementary Table 1),run:Lestaurtinib_02741_R2,Plate:MR023",355 nM
same,potency estimated from few doses,"PHKG2; compound concentrations:100 nM and 1000 nM (sheet 'Lestaurtinib' of Supplementary Table 1),run:Lestaurtinib_02741_R3,Plate:MR023",301 nM
same,potency estimated from few doses,"PHKG2; compound concentrations:100 nM and 1000 nM (sheet 'Lestaurtinib' of Supplementary Table 1),run:Lestaurtinib_02748_R1,Plate:MR024",208 nM
same,potency estimated from few doses,"PHKG2; compound concentrations:100 nM and 1000 nM (sheet 'Lestaurtinib' of Supplementary Table 1),run:Lestaurtinib_02748_R3,Plate:MR024",211 nM
same,potency estimated from few doses,"PHKG2; compound concentrations:100 nM and 1000 nM (sheet 'Lestaurtinib' of Supplementary Table 1),run:Lestaurtinib_02765_R1,Plate:MR026",637 nM
same,potency estimated from few doses,"PHKG2; compound concentrations:100 nM and 1000 nM (sheet 'Lestaurtinib' of Supplementary Table 1),run:Lestaurtinib_02765_R2,Plate:MR026",849 nM
same,potency estimated from few doses,"PHKG2; compound concentrations:100 nM and 1000 nM (sheet 'Lestaurtinib' of Supplementary Table 1),run:Lestaurtinib_02765_R3,Plate:MR026",487 nM
same,potency estimated from few doses,"PHKG2; compound concentrations:100 nM and 1000 nM (sheet 'Lestaurtinib' of Supplementary Table 1),run:Lestaurtinib_02766_R1,Plate:MR027",440 nM
same,potency estimated from few doses,PHKG2; [1],170 nM
same,potency estimated from few doses,PHKG2; [2],124 nM
same,potency estimated from few doses,PHKG2; [3],217 nM
same,potency estimated from few doses,PHKG2; [4],347 nM
same,potency estimated from few doses,"PHKG2; compound concentrations:100 nM and 1000 nM (sheet 'Lestaurtinib' of Supplementary Table 1),run:Lestaurtinib_02802_R2,Plate:MR029",197 nM
same,potency estimated from few doses,PHKG2; [5],250 nM
same,potency estimated from few doses,PHKG2; [6],153 nM
same,potency estimated from few doses,PHKG2; [7],213 nM
same,potency estimated from few doses,PHKG2; [8],635 nM
same,potency estimated from few doses,PHKG2; [9],91.1 nM
same,potency estimated from few doses,PHKG2; [10],321 nM
same,potency estimated from few doses,PHKG2; [11],323 nM
same,potency estimated from few doses,"PHKG2; compound concentrations:100 nM and 1000 nM (sheet 'Lestaurtinib' of Supplementary Table 1),run:Lestaurtinib_03260_R3,Plate:MR033",212 nM
same,potency estimated from few doses,PKN1; [12],424 nM
same,potency estimated from few doses,PKN1; [13],316 nM
same,potency estimated from few doses,PKN1; [14],497 nM
